According to PubChem BioAssay AID1224817 (Yan Lab, Georgia Cancer Center, Augusta University, 2016):
Several values for one entry are separate records, joined by “and”; a condition that tells them apart may be missing. Identical values can stand only once. Among all 2,000 compounds or so, about 25 (1%) were called active.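 The calls were made as follows: active = log2 luciferase ratio at or below -0.5849, meaning signal at two thirds of solvent-only control or lower; inactive = the rest.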 Only a selection was taken, and actives are over-represented in it overall.

Test: eIF4E expression suppression, luciferase knock-in reporter – cell-based, HT1080, primary screen (AID 1224817);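 also: luciferase reports endogenous eIF4E expression since it is co-expressed from the native EIF4E locus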
Settings: HT1080 EIF4E-luc2 knock-in reporter, 16 h, at 2.5 µM, stronger effect = lower value

SMILES | log2 luciferase activity ratio
CC(=N\O)/C(C)=N/O.CC(=N\O)/C(C)=N/O.CC(=N\O)/C(C)=N/O.CC(=N\O)/C(C)=N/O.[Cu].[Cu] | 0.204 (inactive)
CC1CCC2(O)C3(C)CC4(O)OC2(C1O)C1(O)C3(O)C(OC(=O)c2ccc[nH]2)C(O)(C(C)C)C41C (stereo not given) | -0.662 (active) and 0.224 (inactive)
CC1=CC23C(COC(=O)C24CO4)C(C(=O)O)=CC3C1C (stereo not given) | -0.125 (inactive)
Oc1c(Cl)c(Cl)c(Cl)c(Cl)c1Cl | 0.387 (inactive)
O=C(Nc1ccc([As](=O)(O)O)cc1)Nc1cccc(Cl)c1Cl | 0.175 (inactive)
CC[C@](O)(C(=O)O)c1cc2n(c(=O)c1CO)Cc1cc3ccccc3nc1-2 | -0.308 (inactive)
CC(=O)O[C@@H]1[C@@H](O)C2=C3[C@]4(C)[C@@H]1C(C)(C)C(=O)C[C@@H]4[C@]3(O)[C@H](OC(C)=O)[C@@]1(C[C@@H]1C)C2=O | -0.11 (inactive)
c1ccc(CCN2CCCCCC2)nc1 | 0.334 (inactive)
C[C@]12CC[C@H]3[C@@H](CCC4=CC(=O)CC[C@@H]43)[C@@H]1CC[C@@H]2OC1(O)C(=O)c2ccccc2C1=O | -0.175 (inactive)
COc1cc2c(cc1OC)C13CCN4C=C5CCOC6CC(=O)N2C1C6C5CC43 (stereo not given) | 0.124 (inactive) and 0.181 (inactive)
CCCCCC(O)C1C(=O)OC(C)C(O)/C=C/C=C/C=C/C=C/C=C(\C)C(O)C(O)C(O)CC(O)CC(O)CC(O)CC(O)CC1O (stereo not given) | -0.286 (inactive)
CC(Cc1ccc(Cl)cc1Cl)NO (stereo not given) | 0.563 (inactive)
COc1cc(CCN)c(OC)c(OC)c1 | -0.289 (inactive)
Cc1c2ccncc2c(C)c2c1[nH]c1ccccc12 | -1.19 (active)
NC(CSC1c2ccccc2-c2ccccc21)C(=O)O (stereo not given) | -0.0184 (inactive)
COC1C(O)C(C)OC(OC2C(Oc3cccc4c(O)c5c(=O)oc6ccc(C)c7c(=O)oc(c34)c5c67)OC(C)C(O)C2O)C1O (stereo not given) | -0.702 (active) and -0.391 (inactive)
COC(=O)C1=COC(C)C2CN3CCC4(C(=O)Nc5ccccc54)C3CC12 (stereo not given) | 0.122 (inactive)
CC(=O)c1c(O)c(C)c(O)c(Cc2c(O)c3c(c(C(=O)/C=C/c4ccccc4)c2O)OC(C)(C)C=C3)c1O | -1.16 (active)
CC1=C2C(=O)[C@H]3[C@@H](CC=C4C[C@@H](O)CC[C@@]43C)[C@@H]2CC[C@]12O[C@@H]1C[C@H](C)CN[C@H]1[C@H]2C | 0.0474 (inactive)
O=C(c1ccccc1)C1C(c2ccccc2[N+](=O)[O-])N1C1CCCCC1 (stereo not given) | -0.136 (inactive)
